From PubChem
CYP2C9 activ – increases human cytochrome P450 2C9 activity. activation factor at 5 µM. 1.4% of 96,000 active. recombinant CYP2C9, luciferin-H conversion, luminescence; active compounds read high; factor 1 = untreated enzyme, 0 = blocked. P11712. AID 1024;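 active = activation factor of 2 or more for CYP2C9 at a 5 µM dose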;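 note: 0 = sulfaphenazole-blocked wells and 1 = vehicle-only wells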
CYP2C9 inh – human CYP2C9 inhibition. CYP2C9 Supersomes, luciferin-H conversion, luminescence. inhibition, % at 5 µM. 20% of 96,000 active. AID 777;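 active = blocking of liver enzyme CYP2C9 beyond about 50% at 5 µM, limit read from the data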
CYP2C19 inhib – human CYP2C19 inhibition | P33261 | CYP2C19 Supersomes, luciferin-H EGE luminescence, 30 min | inhibition, % at 5 µM | 21% of 96,000 active;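 active = CYP2C19 inhibition above a set limit at 5 µM in the primary screen, cut at about 50% in these data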;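 note: plate controls were negative control wells for no effect and 2.5 mM tranylcypromine positive control for full effect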
Target sequence (P33261 whole entry, looked up): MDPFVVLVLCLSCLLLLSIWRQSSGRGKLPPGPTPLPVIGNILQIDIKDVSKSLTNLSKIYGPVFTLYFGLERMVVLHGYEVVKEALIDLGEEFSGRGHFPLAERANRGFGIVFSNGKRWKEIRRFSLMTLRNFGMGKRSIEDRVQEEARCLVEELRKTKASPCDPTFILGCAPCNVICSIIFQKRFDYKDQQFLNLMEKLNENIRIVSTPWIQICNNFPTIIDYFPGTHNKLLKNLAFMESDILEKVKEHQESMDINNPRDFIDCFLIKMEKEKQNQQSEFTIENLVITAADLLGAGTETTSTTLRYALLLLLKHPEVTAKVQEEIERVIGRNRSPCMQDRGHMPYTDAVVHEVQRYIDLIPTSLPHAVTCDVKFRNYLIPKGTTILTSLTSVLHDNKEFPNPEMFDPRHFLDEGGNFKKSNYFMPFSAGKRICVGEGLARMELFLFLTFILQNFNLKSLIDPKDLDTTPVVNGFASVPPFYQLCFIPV
CYP2C19 act – cytochrome P450 2C19 (human) activation; activation factor at 5 µM; P33261; recombinant CYP2C19, luciferin-H EGE luminescence; active compounds read high; 0 = fully inhibited enzyme, 1 = untreated enzyme; 96,000 tested, under 10 active; AID 1025;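 active = activation factor of at least 2 at 5 µM in the primary screen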;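 note: 0 = wells with 2.5 mM tranylcypromine and 1 = vehicle-only wells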
PLAP act – activates human placental alkaline phosphatase; activation fold at 20 µM; purified PLAP enzyme, luminescent substrate read-out; active compounds read high; 1.2% of 96,000 active; AID 696; in the data active = activation fold above about 2
Active calls of the source: *. This is a sample that favours compounds with a hit; in the whole collection about 31% have one here.

SMILES | CYP2C9 activ | CYP2C9 inh | CYP2C19 inhib | CYP2C19 act | PLAP act
Cc1nn(-c2ccc(Cl)cc2)c2sc(C(=O)N3CCN(c4ccccn4)CC3)cc12 | 0.8 | 18 | 0 | 1 | 1
O=C(OC1CCN(c2ncc(C(F)(F)F)cc2Cl)CC1)c1ccc(Cl)cc1 | 0.8 | 19 | -4 | 1 | 1.1
Cc1ccc(N2C(=O)c3ccc(N)cc3C2=O)cc1 | 0.7 | 30 | 14 | 0.9 | 0.8
COC(=O)c1sccc1NC(=O)CSc1nnnn1-c1ccccc1C | 1.5 | -46 | -10 | 1.1 | 1
CC1CCCN(C(=O)CNC(=O)Cn2ccc3ccccc3c2=O)C1 (stereo not drawn) | 1.4 | -38 | -6 | 1.1 | 1.1
Cn1c(=O)n(CCCOc2ccc(Cl)cc2)c2ccccc21 | 0.9 | 12 | 76* | 0.2 | 1.5
CC(O)c1n(C)c(Cl)c[n+]1C (stereo not drawn) | 1.2 | -21 | -3 | 1 | 0.9
Oc1c(/C=N/c2ncn[nH]2)ccc2ccccc12 | 0.9 | 13 | 0 | 1 | 1
Cc1cc(N2CCOCC2)c2c(N)c(Br)cc(C)c2n1 | 0.9 | 11 | -7 | 1.1 | 2*
CCN(CCCNC(=O)c1[nH]c(C)c(C(C)=O)c1C)c1cccc(C)c1 | 0.5 | 50 | 53* | 0.5 | 1
O=C(Cc1ccccc1)n1nc(-c2ccco2)nc1SCc1ccccc1 | 0.7 | 30 | 68* | 0.3 | 1
Cc1nc([N+](=O)[O-])c(Br)n1CC(=O)c1ccc(Br)cc1 | 0.5 | 54* | 18 | 0.8 | 0.8
Cn1c(SCc2cnc(-c3ccccc3)s2)nnc1C1COc2ccccc2O1 (stereo not drawn) | 0.5 | 49 | 90* | 0.1 | 1
Cc1cc(C)cc(CC2CC(=O)N(c3ccc4c(c3)OCCO4)C2=O)c1 (stereo not drawn) | 1.1 | -15 | 4 | 1 | 0.9
O=c1c2ccccc2[nH]c(=S)n1Cc1cccnc1 | 0.7 | 32 | 82* | 0.2 | 0.9
CCN(CC)CCNC(=O)C1c2ccccc2C(=O)N(CCOC)C1c1ccc(F)cc1 (stereo not drawn) | 1.3 | -29 | -33 | 1.3 | 1.8
Cn1c(-c2ccccc2)cnc1N | 0.8 | 16 | 12 | 0.9 | 1
Nc1nc2sc3c(c2c(=O)s1)CCCC3 | 0.2 | 80* | 44 | 0.6 | 0.8
COc1ccc2c(c1)C(=NO)c1cc(OC)ccc1-2 | 0 | 96* | 5 | 0.9 | 1.3
O=C1CCSc2ccc(Cl)cc2N1Cc1cccc(Cl)c1 | 0.9 | 14 | 64* | 0.4 | 1
CCc1cc(C(=O)NNC(=S)NCc2ccccc2)cs1 | 1 | 4 | 12 | 0.9 | 0.9
O=C1CN(C(=O)CC2c3ccccc3-c3ccccc32)CC(=O)N1 | 0.9 | 10 | 23 | 0.8 | 0.9
COc1ccc(N(CC(=O)NN=C2CCCC2)S(=O)(=O)c2ccccc2)cc1 | 0.8 | 21 | 51* | 0.5 | 1.1
CCCCNS(=O)(=O)c1ccc(OC)c2ncccc12 | 1.2 | -23 | 20 | 0.8 | 1.1
COC(=O)c1sc(NC(=O)CC(C)C)c(C(=O)OC)c1C | 0.7 | 26 | 59* | 0.4 | 1.2
SMILES | CYP2C9 activ | CYP2C9 inh | CYP2C19 inhib | CYP2C19 act | PLAP act
COc1ccc(-n2c(Cc3cccn3C)nnc2SCC(=O)Nc2cccc(F)c2)cc1 | 0.5 | 50* | 51* | 0.5 | 1.6
CCOC(=O)c1c(-c2ccc(C)o2)csc1NC(=O)CSc1nncs1 | 0 | 100* | 91* | 0.1 | 1.9
O=C(NCCc1c[nH]c2ccc(Cl)cc12)c1cccnc1 | 0.1 | 87* | 91* | 0.1 | 0.7
CC(=O)N1CCC(O)(c2cccc(C(F)(F)F)c2)CC1 | 0.9 | 10 | 28 | 0.7 | 1.2
CC(=O)c1ccc(N2CCN(C(=O)C3CCN(S(=O)(=O)Cc4ccccc4)CC3)CC2)cc1 | 0.3 | 67* | 4 | 1 | 1.4
CCc1nnc(SCc2cn3c(C)cc(C)nc3n2)n1N | 1.3 | -26 | -20 | 1.2 | 1.1
CCOc1ccc(S(=O)(=O)N(C)c2ccc(OCC(=O)N3CCOCC3)cc2)cc1 | 0.3 | 74* | 25 | 0.7 | 1.7
O=C(O)C1CSC2(c3ccc4c(c3)OCCO4)CCC(=O)N12 (stereo not drawn) | 1 | 4 | -5 | 1.1 | 0.8
